Test results published in PubChem BioAssay (NCATS).
Records with an inconclusive call do not appear. Active and inactive are the calls of the source. Unless noted, calls follow the shape of the dose curve; as a rule, active = well fitted curve in the direction sought with a large enough effect; inconclusive = small, poorly fitted or top-dose-only effect, or another doubt; inactive = no such curve, though single readings can be large; an effect the other way counts as inactive or inconclusive.

Key:
[1] = molecular target: Chromobox protein homolog 1 (Homo sapiens) (UniProt P83916); test: qHTS Validation Assay for Inhibitors of HP1-beta Chromodomain Interactions with Methylated Histone Tails (AID 488953); also: nearly all actives have a fitted effect of over 50% in size; also: potency is read from the fitted curve at half-maximal effect
Method in brief: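 Disruption of preformed HP1-beta:H3K9me3 peptide complexes (both 50 nM, PBS pH 7.4 with 0.01% Tween-20) is measured by AlphaScreen after 30 min compound exposure at room temperature, using streptavidin donor and nickel chelate acceptor beads at 10 ug/mL final.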

[2] = molecular target: Methanococcus maripaludis chaperonin (MmCpn) (UniProt Q6LX38); test: High-Throughput Screening for Modulators of Cytosolic Chaperonin Activity: MmCpn Primary Screen (AID 488978); also: 0% is about no effect
Method in brief: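 HTRF readout (320 nm excitation, 590/665 nm emission) of ADP generated by 50 nM MmCpn hydrolysing 30 uM ATP during 10 min at 37C; compound preincubated 5 min RT.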

[3] = molecular target: Transient receptor potential cation channel subfamily V member 1 (Homo sapiens) (UniProt Q8NER1); test: HTS Assay for Compounds that Act as Enhancers of the Vanilloid Receptor 1 (AID 488979); also: 0% is about no effect
Method in brief: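 TRPV1 cells loaded with Fluo-8 calcium dye; compound added and Ca2+ signal (ex 480/em 520 nm) followed 3 min, then capsaicin at EC20 added and read 2 more min to detect enhancement.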

[4] = molecular target: Thyrotropin receptor (Homo sapiens) (UniProt P16473); test: qHTS Assay for Antagonists of the Thyroid Stimulating Hormone Receptor (AID 488980); also: series mostly up to about 58 µM; 0% is about no effect
Method in brief: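 Inhibition of TSH-stimulated cAMP accumulation was quantified by homogeneous time-resolved FRET in TSHR-transfected HEK293 cells. Agonist: TSH, 4 nM final (EC80).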

[5] = molecular target: D(1A) dopamine receptor (Homo sapiens) (UniProt P21728); test: HTS Assay for Allosteric Agonists of the Human D1 Dopamine Receptor: Primary Screen for Agonists (AID 488981); also: 0% is about no effect
Method in brief: (§1)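 Tetracycline-induced HEK293 Trex D1 cells with forced coupling to calcium, loaded with no-wash calcium dye; kinetic fluorescence read 180 s after compound addition for agonism, then a further 180 s after an EC20 dopamine challenge for potentiation.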

[6] = molecular target: D(1A) dopamine receptor (Homo sapiens) (UniProt P21728); test: HTS Assay for Allosteric Agonists of the Human D1 Dopamine Receptor: Primary Screen for Potentiators (AID 488982); also: 0% is about no effect
Method in brief: as §1

[7] = molecular target: D(1A) dopamine receptor (Homo sapiens) (UniProt P21728); test: HTS Assay for Allosteric Agonists of the Human D1 Dopamine Receptor: Primary Screen for Antagonists (AID 488983);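 also: calcium flux response to an EC80 dopamine challenge measured with no-wash dye; nearly all actives have a fitted effect of over 65% in size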; also: potency is read from the fitted curve at half-maximal effect
Method in brief: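 Kinetic fluorescence at 1 cycle/sec tracked intracellular calcium in force-coupled, tetracycline-inducible HEK293 T-REx D1 cells. Loss of response to an EC80 dopamine dose, given 180 s after compound, marked antagonists.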

[8] = Validation screen for small molecules that induce genotoxicity in human embryonic kidney (HEK293T) cells expressing luciferase-tagged ELG1 (AID 493106); also: 0% is about no effect
Method in brief: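 Cells were dispensed at 2,000 per well, then 23 nL compound or DMSO was pinned in. After 16 hr at 37 °C and 5% CO2, ONE-Glo reagent was added. Luciferase activity was measured following 30 min at room temperature.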

[9] = molecular target: ATPase family AAA domain-containing protein 5 (Homo sapiens) (UniProt Q96QE3); test: Validation screen for small molecules that inhibit ELG1-dependent DNA repair in human embryonic kidney (HEK293T) cells expressing luciferase-tagged ELG1 (AID 493107);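 also: cells co-treated with the DNA-damaging agent 5-fluorouridine alongside compound; series mostly up to about 46 µM; % is scaled to controls: 0 for no effect and ±100 for the full control effect; inhibitors lower the ELG1-luciferase luminescence signal; nearly all actives have a fitted effect of over 70% in size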
Method in brief: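 Cells are dispensed in 1536-well format, then 5-fluorouridine and compound are pinned in. After a 16 hr incubation at 37 °C and 5% CO2, ONE-Glo is added and luciferase measured on a CCD imager.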

[10] = molecular target: Thyrotropin-releasing hormone receptor (Homo sapiens) (UniProt P34981); test: qHTS for Small Molecule Agonists and Allosteric Enhancers of Human TRH Receptor: Validation Screen for Agonists (AID 493127;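 active = calcium activation more than 3 SD above the typical response in the agonist read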;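 also: intracellular calcium rise by fluo-8 fluorescence before TRH EC20 addition; 0% is about no effect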); conditions: TRH receptor agonist cell assay; at 2 µM; stronger effect = higher value
Method in brief: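 Compounds are added by online pintool to dye-loaded TRHR cells while fluorescence is recorded every second. A rise in calcium signal during the agonist read marks activation; a later 10 nM TRH addition (EC20) serves the separate enhancer mode.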

[11] = Nrf2 qHTS screen for inhibitors: Validation (AID 493153; active = well fitted inhibition curve with a large enough effect in the main read-out, with a control signal flat, not every such curve was filed as active; also: potency is read from the fitted curve at half-maximal effect); conditions: Potency: luciferase luminescence; viability change: measured here: cytotoxicity max response
Method in brief: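 A549 ARE_Fluc, 5% FBS OPTI-MEM; cpd titration, 18-24 h, 37°C/5% CO2. Read 1: CellTiter-Fluor (Ex 405/Em 525), cytotox. Read 2: luciferase lum, Nrf2 activity.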

[12] = qHTS for Inhibitors of Cell Surface uPA Generation: Validation Assay (AID 493164);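 also: RAW 264.7 macrophage cells exposed to compound for 18 h; 0% is about no effect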
Method in brief: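 ATP-Lite luminescence read-out: ATP remains high when uPA activity-dependent LF translocation into the cytoplasm is blocked. RAW 264.7 cells, 18 h compound exposure at 37 C; 7-point titration, 2.45 nM to 38.3 uM final.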

[13] = molecular target: Galactokinase (Homo sapiens) (UniProt P51570); test: qHTS Validation Assay for Inhibitors of Human Galactokinase (GALK) (AID 493189); also: 0% is about no effect
Method in brief: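 Enzyme activity is inferred from ATP consumption: human GALK phosphorylates galactose (100 uM) using 35 uM ATP for 1 h at room temperature, and luciferase-based Kinase-Glo Plus reports unconsumed ATP.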

[14] = Validation screen for small molecules that induce DNA re-replication in SW480 colon adenocarcinoma cells (AID 504364); also: 0% is about no effect
Method in brief: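 Image-based qHTS: compounds were incubated with SW480 cells for 48 hr, nuclei stained with Hoechst, and per-nucleus fluorescence intensity scanned to flag cells with excess DNA content.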

[15] = molecular target: Peptidyl-prolyl cis-trans isomerase NIMA-interacting 1 (Homo sapiens) (UniProt Q13526); test: qHTS Validation Assay to Find Inhibitors of Pin1 (AID 504536; active = well fitted inhibition curve with a large enough effect in the polarisation, with a control signal flat, not every such curve was filed as active; the % refers to the polarisation;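 also: 0% = full Pin1 enzyme wells and -100% = no-enzyme wells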)
Method in brief: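 Fluorescence polarization competition: compounds (titration) displace HiFluor-488-labeled Pin1-1b peptide from Pin1 (0.3 uM final) in pH 7.5 HEPES buffer with DTT, 10 min at room temperature; %Activity normalized to no-enzyme wells, curves fitted.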

[16] = molecular target: Phosphoglycerate kinase, glycosomal (Trypanosoma brucei brucei) (UniProt P07378); test: qHTS Validation Assay to Find Inhibitors of Phosphoglycerate Kinase (AID 504547);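 also: control wells lack PGK and mark full inhibition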
Method in brief: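 Compounds are pinned into the substrate/PGK mixture, and GAPDH (100nM final) is added to start the reaction by producing 1,3-BPG. After 60 minutes at room temperature, Kinase-Glo Plus is added and luminescence is measured 10 minutes later.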

[17] = molecular target: phosphoglycerate mutase (Leishmania major) (UniProt Q4Q090); test: qHTS Validation Assay to Find Inhibitors of Phosphoglycerate Mutase (AID 504548); conditions: Potency: inhibition qHTS; also: series mostly up to about 58 µM; % is scaled to controls: 0 for no effect and ±100 for the full control effect
Method in brief: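 Lm PGAM 1.25nM final; 100 mM TEA pH 7.6, 5 mM MgCl2, 0.01% Tween-20; 45 min RT; Kinase-GloPlus, 10 min; end-point luminescence. Enzyme-free wells as negative controls.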

[18] = Inducers of the Endoplasmic Reticulum Stress Response (ERSR) in human glioma: Validation (AID 504836); also: 0% is about no effect
Method in brief: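 Stably transfected U87-MG glioma cells carrying a GRP78-based luciferase sensor; 16 h compound incubation. Luminescence end-point read 10 min after Bright-Glo addition at room temperature.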

[19] = molecular target: ATP-dependent 6-phosphofructokinase (Trypanosoma brucei brucei) (UniProt O15648); test: qHTS Assay to Find Inhibitors of T. brucei phosphofructokinase: hit validation (AID 492961);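 also: luminescence reports ADP formed as PFK phosphorylates fructose-6-phosphate with ATP; series mostly up to about 51 µM; % is scaled to controls: 0 for no effect and ±100 for the full control effect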
Method in brief: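 Inhibition of parasite PFK is measured as reduced ADP formation, quantified via luciferase after ATP depletion. Assay used 0.1 mM ATP, 0.5 mM F6P, 1.25 nM enzyme, 45 min incubation.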

Sequence of Chromobox protein homolog 1 (Homo sapiens) (P83916 whole entry, looked up): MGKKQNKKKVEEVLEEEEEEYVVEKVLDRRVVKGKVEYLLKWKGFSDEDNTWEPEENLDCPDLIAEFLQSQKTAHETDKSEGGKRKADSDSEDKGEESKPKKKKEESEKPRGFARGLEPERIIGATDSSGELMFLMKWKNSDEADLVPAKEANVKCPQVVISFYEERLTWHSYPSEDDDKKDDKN
Sequence of D(1A) dopamine receptor (Homo sapiens) (P21728 whole entry, looked up): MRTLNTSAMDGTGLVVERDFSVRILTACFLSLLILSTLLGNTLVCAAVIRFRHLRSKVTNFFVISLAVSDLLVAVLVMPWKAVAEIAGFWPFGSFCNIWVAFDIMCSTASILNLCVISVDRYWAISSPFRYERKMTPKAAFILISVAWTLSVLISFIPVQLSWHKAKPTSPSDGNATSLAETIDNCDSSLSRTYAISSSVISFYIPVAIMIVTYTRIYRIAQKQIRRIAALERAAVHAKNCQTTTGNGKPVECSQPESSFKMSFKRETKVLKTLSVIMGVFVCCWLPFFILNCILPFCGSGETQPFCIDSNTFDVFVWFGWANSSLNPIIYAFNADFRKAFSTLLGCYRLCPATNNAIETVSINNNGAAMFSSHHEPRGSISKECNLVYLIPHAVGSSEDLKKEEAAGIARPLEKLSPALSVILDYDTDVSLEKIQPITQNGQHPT
Sequence of Methanococcus maripaludis chaperonin (MmCpn) (Q6LX38 1-543): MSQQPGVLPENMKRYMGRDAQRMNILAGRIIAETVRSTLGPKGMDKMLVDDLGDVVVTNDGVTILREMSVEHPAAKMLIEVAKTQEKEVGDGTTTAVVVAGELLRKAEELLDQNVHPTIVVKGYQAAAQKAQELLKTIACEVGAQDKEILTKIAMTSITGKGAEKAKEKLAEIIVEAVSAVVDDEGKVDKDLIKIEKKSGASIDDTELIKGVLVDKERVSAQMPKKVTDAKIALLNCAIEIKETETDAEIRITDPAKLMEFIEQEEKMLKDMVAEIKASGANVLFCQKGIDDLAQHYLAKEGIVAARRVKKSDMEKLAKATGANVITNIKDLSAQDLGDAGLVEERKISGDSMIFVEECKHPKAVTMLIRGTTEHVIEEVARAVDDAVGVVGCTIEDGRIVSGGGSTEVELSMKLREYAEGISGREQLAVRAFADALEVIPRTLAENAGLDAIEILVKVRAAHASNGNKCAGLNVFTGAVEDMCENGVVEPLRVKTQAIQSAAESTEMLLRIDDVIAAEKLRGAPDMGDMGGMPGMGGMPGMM
Sequence of Phosphoglycerate kinase, glycosomal (Trypanosoma brucei brucei) (P07378 whole entry, looked up): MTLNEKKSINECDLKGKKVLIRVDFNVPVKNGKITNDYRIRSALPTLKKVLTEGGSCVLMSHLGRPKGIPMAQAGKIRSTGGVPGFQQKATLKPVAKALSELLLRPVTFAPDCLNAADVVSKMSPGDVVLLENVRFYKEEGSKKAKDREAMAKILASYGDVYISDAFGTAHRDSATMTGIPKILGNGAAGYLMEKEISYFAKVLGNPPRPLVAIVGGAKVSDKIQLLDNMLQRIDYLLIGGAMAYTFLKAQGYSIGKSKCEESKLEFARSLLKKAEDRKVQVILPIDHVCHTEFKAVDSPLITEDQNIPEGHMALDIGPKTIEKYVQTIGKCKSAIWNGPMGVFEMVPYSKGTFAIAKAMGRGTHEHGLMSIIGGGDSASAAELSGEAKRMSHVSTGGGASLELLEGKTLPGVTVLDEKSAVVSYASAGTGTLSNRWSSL
Sequence of Peptidyl-prolyl cis-trans isomerase NIMA-interacting 1 (Homo sapiens) (Q13526 whole entry, looked up): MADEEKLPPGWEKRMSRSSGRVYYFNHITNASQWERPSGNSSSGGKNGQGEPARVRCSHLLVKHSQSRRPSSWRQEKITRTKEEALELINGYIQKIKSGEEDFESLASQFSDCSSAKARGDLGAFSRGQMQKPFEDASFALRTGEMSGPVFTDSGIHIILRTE
Sequence of Transient receptor potential cation channel subfamily V member 1 (Homo sapiens) (Q8NER1 whole entry, looked up): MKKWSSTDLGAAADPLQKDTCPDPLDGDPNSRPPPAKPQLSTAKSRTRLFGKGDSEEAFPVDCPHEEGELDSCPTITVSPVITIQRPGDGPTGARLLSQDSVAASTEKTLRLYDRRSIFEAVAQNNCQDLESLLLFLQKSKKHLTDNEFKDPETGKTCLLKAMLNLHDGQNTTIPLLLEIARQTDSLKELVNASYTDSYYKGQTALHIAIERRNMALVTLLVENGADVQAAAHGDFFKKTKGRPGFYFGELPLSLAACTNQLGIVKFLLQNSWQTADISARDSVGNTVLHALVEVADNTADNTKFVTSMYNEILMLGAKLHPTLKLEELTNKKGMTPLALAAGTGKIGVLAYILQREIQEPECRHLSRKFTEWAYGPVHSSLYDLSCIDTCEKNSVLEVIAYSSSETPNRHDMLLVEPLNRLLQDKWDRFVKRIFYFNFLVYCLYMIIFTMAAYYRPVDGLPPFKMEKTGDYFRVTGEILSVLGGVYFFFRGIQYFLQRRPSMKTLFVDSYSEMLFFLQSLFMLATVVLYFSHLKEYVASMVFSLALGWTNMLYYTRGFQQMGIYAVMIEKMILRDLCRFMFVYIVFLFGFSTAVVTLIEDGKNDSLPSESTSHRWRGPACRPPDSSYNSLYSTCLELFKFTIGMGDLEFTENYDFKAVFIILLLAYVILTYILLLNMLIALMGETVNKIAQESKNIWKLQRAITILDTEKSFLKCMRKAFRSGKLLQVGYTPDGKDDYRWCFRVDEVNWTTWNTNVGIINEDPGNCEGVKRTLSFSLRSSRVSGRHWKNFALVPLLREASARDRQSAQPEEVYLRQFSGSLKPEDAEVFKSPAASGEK
Sequence of ATPase family AAA domain-containing protein 5 (Homo sapiens) (Q96QE3 whole entry, looked up, the tested form may be a part): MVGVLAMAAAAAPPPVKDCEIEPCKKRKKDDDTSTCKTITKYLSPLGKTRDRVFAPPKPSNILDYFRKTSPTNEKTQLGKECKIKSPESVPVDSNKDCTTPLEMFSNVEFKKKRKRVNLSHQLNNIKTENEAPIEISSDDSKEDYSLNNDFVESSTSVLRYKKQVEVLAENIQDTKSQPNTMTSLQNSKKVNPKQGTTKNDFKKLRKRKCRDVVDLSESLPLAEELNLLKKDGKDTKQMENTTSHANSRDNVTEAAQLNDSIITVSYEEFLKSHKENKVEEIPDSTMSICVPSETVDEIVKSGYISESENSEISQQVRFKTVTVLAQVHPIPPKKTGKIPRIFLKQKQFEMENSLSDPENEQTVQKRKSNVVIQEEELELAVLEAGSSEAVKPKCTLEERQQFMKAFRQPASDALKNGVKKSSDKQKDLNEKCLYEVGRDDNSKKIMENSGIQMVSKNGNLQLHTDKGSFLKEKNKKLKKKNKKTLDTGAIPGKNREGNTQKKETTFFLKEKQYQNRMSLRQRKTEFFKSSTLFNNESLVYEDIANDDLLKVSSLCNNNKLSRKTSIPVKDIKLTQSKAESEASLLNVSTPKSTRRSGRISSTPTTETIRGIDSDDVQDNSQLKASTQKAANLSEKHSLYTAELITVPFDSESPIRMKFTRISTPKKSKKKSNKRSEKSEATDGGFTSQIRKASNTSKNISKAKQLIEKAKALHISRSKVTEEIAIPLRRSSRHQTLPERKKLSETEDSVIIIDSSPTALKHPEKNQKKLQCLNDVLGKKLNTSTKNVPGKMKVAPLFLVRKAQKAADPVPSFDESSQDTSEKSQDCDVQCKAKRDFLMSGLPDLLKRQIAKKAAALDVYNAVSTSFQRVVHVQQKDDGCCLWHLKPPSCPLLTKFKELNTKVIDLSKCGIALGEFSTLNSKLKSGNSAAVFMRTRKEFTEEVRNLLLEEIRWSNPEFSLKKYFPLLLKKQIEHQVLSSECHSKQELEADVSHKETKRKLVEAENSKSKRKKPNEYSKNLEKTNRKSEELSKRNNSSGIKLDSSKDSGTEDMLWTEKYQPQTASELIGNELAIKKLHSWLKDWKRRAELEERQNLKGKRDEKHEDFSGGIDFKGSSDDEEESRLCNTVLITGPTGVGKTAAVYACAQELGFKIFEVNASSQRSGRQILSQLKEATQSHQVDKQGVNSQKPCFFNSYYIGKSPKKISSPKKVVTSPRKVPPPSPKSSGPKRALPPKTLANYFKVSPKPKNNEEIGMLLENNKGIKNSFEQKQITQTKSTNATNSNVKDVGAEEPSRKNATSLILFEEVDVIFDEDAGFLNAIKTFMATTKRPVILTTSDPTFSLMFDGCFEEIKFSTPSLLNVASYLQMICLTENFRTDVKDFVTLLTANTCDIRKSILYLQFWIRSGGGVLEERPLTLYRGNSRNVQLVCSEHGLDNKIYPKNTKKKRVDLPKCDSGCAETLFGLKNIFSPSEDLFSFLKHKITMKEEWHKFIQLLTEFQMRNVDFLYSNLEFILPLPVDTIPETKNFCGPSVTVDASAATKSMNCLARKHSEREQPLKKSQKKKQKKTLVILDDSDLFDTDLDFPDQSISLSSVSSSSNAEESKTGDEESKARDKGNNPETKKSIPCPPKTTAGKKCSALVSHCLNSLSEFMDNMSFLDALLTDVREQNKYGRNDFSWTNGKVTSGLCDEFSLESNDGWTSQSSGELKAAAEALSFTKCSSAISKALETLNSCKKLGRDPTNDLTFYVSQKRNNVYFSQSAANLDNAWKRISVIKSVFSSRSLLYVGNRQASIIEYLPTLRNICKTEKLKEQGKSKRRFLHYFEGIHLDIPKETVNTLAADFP
Sequence of phosphoglycerate mutase (Leishmania major) (Q4Q090 1-553): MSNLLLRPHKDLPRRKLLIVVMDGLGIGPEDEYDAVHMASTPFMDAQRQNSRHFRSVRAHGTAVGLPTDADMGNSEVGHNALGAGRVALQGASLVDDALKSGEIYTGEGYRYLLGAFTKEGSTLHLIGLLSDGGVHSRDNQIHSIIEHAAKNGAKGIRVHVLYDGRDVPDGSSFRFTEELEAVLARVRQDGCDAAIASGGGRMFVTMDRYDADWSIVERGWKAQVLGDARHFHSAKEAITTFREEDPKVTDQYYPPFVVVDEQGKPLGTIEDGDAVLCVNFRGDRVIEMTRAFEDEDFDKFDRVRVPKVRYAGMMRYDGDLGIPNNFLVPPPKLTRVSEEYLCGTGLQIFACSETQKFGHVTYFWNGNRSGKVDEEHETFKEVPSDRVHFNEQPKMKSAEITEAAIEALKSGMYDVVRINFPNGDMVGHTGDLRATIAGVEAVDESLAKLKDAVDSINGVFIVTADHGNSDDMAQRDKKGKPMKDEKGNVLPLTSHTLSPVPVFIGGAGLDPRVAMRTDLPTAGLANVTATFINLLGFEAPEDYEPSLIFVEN

CCCn1c(=O)c2[nH]c(C3CCCC3)nc2n(CCCOC(=O)c2ccc(S(=O)(=O)F)cc2)c1=O
inactive: Potency [1] | outcome [2] | outcome [3] | outcome [4] | Potency [5] | Potency [6] | Potency [7] | Potency [8] | Potency [9] | activation [10] -5.75% | Potency [11] | outcome [12] | outcome [13] | Potency [14] | Potency [15] | Potency [16] | Potency [17] | outcome [18]
-2.37%: viability change [11]

CCCN(CCC)CCc1ccc(O)c(O)c1
-6.78%: viability change [11]
active: Potency [7] 1.78 µM
inactive: Potency [1] | outcome [2] | outcome [3] | Potency [5] | Potency [6] | Potency [8] | Potency [9] | activation [10] -3.94% | Potency [11] | outcome [12] | outcome [13] | Potency [14] | Potency [15] | Potency [16] | Potency [17] | outcome [18]

CC(Cc1ccc(OCC(=O)O)cc1)NCC(O)c1cccc(Cl)c1 (configuration not stated)
-9.13%: viability change [11]
inactive: Potency [1] | outcome [2] | outcome [3] | outcome [4] | Potency [5] | Potency [6] | Potency [7] | Potency [8] | Potency [9] | activation [10] 0.5% | Potency [11] | outcome [12] | outcome [13] | Potency [14] | Potency [15] | Potency [16] | Potency [17]

N[C@@H](Cn1oc(=O)[nH]c1=O)C(=O)O
-3.31%: viability change [11]
inactive: Potency [1] | outcome [2] | outcome [3] | outcome [4] | Potency [5] | Potency [6] | Potency [7] | Potency [8] | Potency [9] | activation [10] -0.562% | Potency [11] | outcome [12] | outcome [13] | Potency [14] | Potency [15] | Potency [16] | Potency [17]

OCc1cnc[nH]1
1.78%: viability change [11]
inactive: Potency [1] | outcome [2] | outcome [3] | outcome [4] | Potency [5] | Potency [7] | Potency [8] | Potency [9] | activation [10] 1% | Potency [11] | outcome [12] | outcome [13] | Potency [14] | Potency [15] | Potency [16] | Potency [17] | outcome [18]

OC1CCCCC1N1CCC(c2ccccc2)CC1 (configuration not stated)
-3.18%: viability change [11]
inactive: Potency [1] | outcome [2] | outcome [3] | outcome [4] | Potency [5] | Potency [6] | Potency [7] | Potency [8] | Potency [9] | activation [10] -3.5% | Potency [11] | outcome [12] | outcome [13] | Potency [14] | Potency [15] | Potency [16] | Potency [17] | outcome [18]

COc1ccc(CNC(=O)/C=C/c2ccc3[nH]cc(CCN(C)C)c3c2)cc1
inactive: Potency [1] | outcome [2] | outcome [3] | outcome [4] | Potency [5] | Potency [6] | Potency [7] | Potency [8] | Potency [9] | activation [10] -0.312% | Potency [11] | outcome [12] | outcome [13] | Potency [14] | Potency [15] | Potency [16] | Potency [17] | outcome [18]
-0.218%: viability change [11]

COc1ccc(OC)c(C(O)C(C)N)c1 (configuration not stated)
inactive: Potency [1] | outcome [2] | outcome [3] | Potency [5] | Potency [6] | Potency [7] | Potency [19] | Potency [8] | Potency [9] | activation [10] 1.12% | Potency [11] | outcome [12] | outcome [13] | Potency [14] | Potency [15] | Potency [16] | Potency [17] | outcome [18]
-6.5%: viability change [11]

NNC(=O)c1ccc(O)cc1
6.63%: viability change [11]
inactive: Potency [1] | outcome [2] | outcome [3] | outcome [4] | Potency [5] | Potency [7] | Potency [8] | Potency [9] | activation [10] 0.375% | Potency [11] | outcome [12] | outcome [13] | Potency [14] | Potency [15] | Potency [16] | Potency [17]

c1ccc2cc(CC3=NCCN3)ccc2c1
-5.88%: viability change [11]
inactive: Potency [1] | outcome [2] | outcome [3] | Potency [5] | Potency [6] | Potency [7] | Potency [19] | Potency [8] | Potency [9] | Potency [11] | outcome [12] | outcome [13] | Potency [15] | Potency [16] | Potency [17]

CN1CCC(c2c[nH]c3ccc(O)cc23)CC1
inactive: Potency [1] | outcome [2] | outcome [3] | outcome [4] | Potency [5] | Potency [6] | Potency [8] | Potency [9] | activation [10] 1% | Potency [11] | outcome [12] | outcome [13] | Potency [15] | Potency [16] | Potency [17] | outcome [18]
active: Potency [7] 6.31 µM
-1.47%: viability change [11]

NC(=O)COc1c(F)cc(SCCNS(=O)(=O)c2ccccc2)cc1F
inactive: Potency [1] | outcome [2] | outcome [3] | outcome [4] | Potency [5] | Potency [6] | Potency [7] | Potency [8] | Potency [9] | activation [10] 0% | outcome [12] | outcome [13] | Potency [15] | Potency [16] | Potency [17]

CC(=O)NBr
inactive: Potency [1] | outcome [2] | outcome [3] | Potency [5] | Potency [6] | Potency [7] | Potency [8] | Potency [9] | activation [10] -0.0625% | Potency [11] | outcome [12] | outcome [13] | Potency [14] | Potency [15] | Potency [16] | Potency [17] | outcome [18]
1.41%: viability change [11]

O=S1(=O)N(CCN2CC=C(c3c[nH]c4cc(F)ccc34)CC2)c2cccc3c2N1CCC3
inactive: outcome [2] | outcome [3] | outcome [4] | Potency [5] | Potency [6] | Potency [8] | outcome [12] | outcome [13] | Potency [15] | Potency [16] | Potency [17]
-15.7%: viability change [11]
active: Potency [1] 39.8 µM | activation [10] 52.8% | Potency [11] 23.1 µM
